# Assay results: PubChem BioAssay (NCATS)
# Several values for one entry are separate records, joined by “and”; a condition that tells them apart may be missing. Identical values can stand only once. Records with an inconclusive call do not appear. Activity calls are given as the source filed them. Calls come from the whole dose curve; as a rule, active = well fitted curve in the direction sought with a large enough effect; inconclusive = small, poorly fitted or top-dose-only effect, or another doubt; inactive = no such curve, though single readings can be large; an effect the other way counts as inactive or inconclusive.
# Assay: qHTS Assay for Identifying Gametocytocidal Compounds (AID 743244); note: potency is the fitted concentration of half-maximal effect;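 for max response: actives lower the fluorescent signal which means gametocytes are killed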
# Details: P. falciparum 3D7 stage III-V gametocytes, alamarBlue, 72 h; max response: hits give low values
# Method in brief: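 Using 20,000 stage III–V 3D7 gametocytes per well, compounds were incubated 72 h under 37 °C/5% CO2. Viability was then assessed by 24 h alamarBlue reduction, measured fluorometrically at 525/598 nm.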
# % is set by controls: 0 for no effect and ±100 for the full control effect.
Structure (SMILES),max response,Potency
C[Se]CC[C@H](N)C(=O)O,8.55% (inactive),–
CCOc1ccc(S(=O)(=O)O)c2cccnc12,1.62% (inactive),–
CCN1\C(=C/C=C/C=C/c2sc3ccccc3[n+]2CC)Sc2ccccc21,–,11.2 µM (active)
Cc1cc(-c2ccc(N=Nc3ccc4c(S(=O)(=O)O)cc(S(=O)(=O)O)c(N)c4c3O)c(C)c2)ccc1N=Nc1ccc2c(S(=O)(=O)O)cc(S(=O)(=O)O)c(N)c2c1O,18.4% (inactive) and 0.953% (inactive),–
CSc1nc2cc(Oc3cccc(Cl)c3Cl)c(Cl)cc2[nH]1,0.358% (inactive),–
O=C(CCCN1CCC(C(=O)c2ccc(F)cc2)CC1)c1ccc(F)cc1,18.4% (inactive),–
c1ccc(-n2cnnn2)cc1,0.811% (inactive),–
CCCCCCCCCCCCCCCCOCCOCCOCCOCCOCCOCCOCCOCCOCCOCCOCCOCCOCCOCCOCCOCCOCCOCCOCCOCCO,-3.08% (inactive),–
CN[C@@H]1[C@@H](O)[C@@H](O[C@@H]2[C@@H](O)[C@H](OC3OC(CN)=CCC3N)[C@@H](N)C[C@H]2N)OC[C@]1(C)O (some centres not stated),-3.17% (inactive),–
NCC[C@H](O)C(=O)N[C@@H]1C[C@H](N)[C@@H](O[C@H]2O[C@H](CN)CC[C@H]2N)[C@H](O)[C@H]1O[C@H]1O[C@H](CO)[C@@H](O)[C@H](N)[C@H]1O,-1.8% (inactive),–
CCCCC[C@H](O)/C=C/[C@H]1[C@H](O)CC(=O)[C@@H]1CCCCCCC(=O)O,-10.5% (inactive),–
O=C(O)/C=C/C(=O)Nc1ccc(S(=O)(=O)Nc2nccs2)cc1,0.278% (inactive),–

# Assay: qHTS assay to identify small molecule inhibitors of chordoma cells - UCH-1 (AID 1259355); note: nearly all actives have a fitted effect of over 55% in size
# Details: UCH-1 chordoma viability, CellTiter-Glo, 48 h, combination, with auranofin plus four topoisomerase inhibitors; series mostly up to 46.1 µM; activity, negative = inhibition: at the top concentration
# Method in brief: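 800 cells/well, overnight attach; compounds pinned at 15 concs, then auranofin/camptothecin/doxorubicin/rubitecan/topotecan combo added; 48hr 37 C, 5% CO2; CellTiter-Glo, 30min RT, luminescence.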
row,Structure (SMILES),"activity, negative = inhibition"
1,O=C(CCCCCCCCCCCCC1CCCC1)Nc1ccc(S(=O)(=O)c2ccc(NC(=O)CCCCCCCCCCCCC3CCCC3)cc2)cc1,-5.02% (inactive)
2,CC(C)C[C@H](NC(=O)[C@@H](COC(C)(C)C)NC(=O)[C@H](Cc1ccc(O)cc1)NC(=O)[C@H](CO)NC(=O)[C@H](Cc1c[nH]c2ccccc12)NC(=O)[C@H](Cc1cnc[nH]1)NC(=O)[C@@H]1CCC(=O)N1)C(=O)N[C@@H](CCCN=C(N)N)C(=O)N1CCC[C@H]1C(=O)NNC(N)=O,3.42% (inactive)
3,CCCCCCCCCCCCCCCCCC(=O)OCC(C)O (configuration not stated),-23.6% (inactive)
4,O=[N+]([O-])c1c(Cl)cccc1-c1c[nH]cc1Cl,-12.8% (inactive)
5,CCN(CC)CCOc1ccc2nc(N(C)C)sc2c1,-22.9% (inactive)
6,CC(C)(C)c1ccc(CN2CCN(C(c3ccccc3)c3ccc(Cl)cc3)CC2)cc1 (configuration not stated),-11% (inactive)
7,C=CCN1CCCC1CNC(=O)c1cc(S(N)(=O)=O)cc(OC)c1OC (configuration not stated),-11.7% (inactive)
8,O=C1N=C2SCCN2C(=O)C1Cc1ccc(Cl)cc1 (configuration not stated),-8.79% (inactive)
9,CN(C)CCOc1ccc(/C(=C(/CCCl)c2ccccc2)c2ccccc2)cc1,-27.5% (inactive)
10,CCCCC[C@H](O)/C=C/[C@H]1[C@H](O)CC(=O)[C@@H]1C/C=C\CCCC(=O)O,1.79% (inactive)
11,CO/N=C(\C(=O)N[C@@H]1C(=O)N2C(C(=O)O)=C(C[N+]3(C)CCCC3)CS[C@H]12)c1csc(N)n1,-1.12% (inactive)
12,COC1=C(OC)C(=O)C(C/C=C(\C)CC/C=C(\C)CC/C=C(\C)CC/C=C(\C)CC/C=C(\C)CC/C=C(\C)CC/C=C(\C)CC/C=C(\C)CC/C=C(\C)CCC=C(C)C)=C(C)C1=O,-1.43% (inactive)
13,[O]=[Bi][O]C(=O)[O][Bi]=[O],-28.5% (inactive)
14,FC(F)(F)C(F)(F)C(F)(F)C(F)(F)C(F)(F)C(F)(F)F,-21.7% (inactive)
15,OCCN1CCN(CC/C=C2/c3ccccc3Sc3ccc(Cl)cc32)CC1,-11.7% [at 20.6 µM] (inactive)
16,C=CC(=O)O,11.9% (inactive)
17,CC(=C\c1ccccc1)/C=C1/SC(=S)N(CC(=O)O)C1=O,-6.34% (inactive)
18,CC12CCC(C[N+](C)(CCC[N+](C)(C)C)C1)C2(C)C (configuration not stated),-20.5% (inactive)
19,O=S(=O)(O)CC(S)CS (configuration not stated),8.46% (inactive)
20,NC[C@@H]1CC[C@@H](N)[C@@H](O[C@H]2[C@H](O)[C@@H](O[C@H]3O[C@H](CO)[C@@H](O)[C@H](N)[C@H]3O)[C@H](N)C[C@@H]2N)O1,-8.18% (inactive)
21,CCOC(=O)[C@@H](N)CS,-7.57% (inactive)
22,CCC(Oc1ccccc1)C(=O)N[C@@H]1C(=O)N2[C@@H]1SC(C)(C)[C@@H]2C(=O)O (some centres not stated),4.73% (inactive)
23,COc1ccccc1N1CCN(CCCC(=O)c2ccc(F)cc2)CC1,3.89% (inactive)
24,CC(C)(C)NCC(O)CSc1nc(-c2ccc(C(N)=O)s2)cs1 (configuration not stated),-5.52% (inactive)
25,CC(C)(C)CC(C)(C)c1cc(Cc2cc(C(C)(C)CC(C)(C)C)cc(-n3nc4ccccc4n3)c2O)c(O)c(-n2nc3ccccc3n2)c1,-2.17% (inactive)
